Compounds with a hit are over-represented: about 3.7% of the library has one in this group of screens.
Tau fibril ThT: tau fibrillization inhibition (ThT binding); recombinant tau K18 P301L, heparin-induced fibrillization, ThT fluorescence; Potency, µM (doses to about 57.4 µM), without a hit: top-dose activity, negative = inhibition, actives largely listed as inhibitors; 2.1% of 270,000 active; AID 1460; also: % is scaled to controls: 0 for no effect and ±100 for the full control effect; nearly all actives have a fitted effect of over 55% in size
Target sequence (P10636 561-689 P618L limits assumed): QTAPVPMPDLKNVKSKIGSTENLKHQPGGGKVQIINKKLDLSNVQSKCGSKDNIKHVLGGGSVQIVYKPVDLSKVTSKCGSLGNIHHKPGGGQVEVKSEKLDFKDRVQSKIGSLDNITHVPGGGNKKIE
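K18 P301L tau (15 uM + 0.24 uM Alexa 594-tagged), heparin 20 uM, NaOAc pH 7, 6 h 37 C; ThT 30 uM, 1 h RT, ex 450/em 510 nm.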
HttQ103 aggreg: reduces HttQ103-GFP aggregates in PC12 cells; 1.1% of 220,000 active; Potency, µM (doses to about 46.1 µM), without a hit: top-dose activity change, negative = inhibition, hits mostly inhibitors; PC12 HttQ103-GFP aggregates, Acumen cytometry, 40 h; also: % is scaled to controls: 0 for no effect and ±100 for the full control effect; nearly all actives have a fitted effect of over 60% in size
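Quantitative HTS on tebufenozide-induced (100 nM) PC12 cells stably expressing polyQ103 Huntingtin exon 1–GFP. Reduction of bright GFP aggregates, detected by laser scanning cytometry after lysis, identified actives across the titration.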
Tau fibril FP: tau fibrillization inhibition (FP). 0.39% of 280,000 active. Potency, µM (titrated, usually from 57.7 µM), without a hit: at the top dose activity, negative = inhibition, hits mostly inhibitors. P10636. K18 P301L tau heparin fibrillization, Alexa594 FP, 6 h. AID 1468; also: % is scaled to controls: 0 for no effect and ±100 for the full control effect; nearly all actives have a fitted effect of over 55% in size
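Compound effects on tau fibrillization are measured by Alexa 594 fluorescence polarization (ex 555, em 632 nm). K18 P301L tau is used at 15 uM with 0.24 uM labeled tracer, and 20 uM heparin induces aggregation over 6 hr at 37 C.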
HTT cytoprotect: cytoprotection in Huntington HTT-Q103 PC12 cell model; PC12 HTT-Q103 induced, cytoprotection, ATP luminescence, 40 h; Potency, µM (highest dose often 56.4 µM), for the others: cytoprotection (ATP increase), usual class: activators; AID 1471; 0.14% of 230,000 active; also: % of control where 0% means no effect; nearly all actives have a fitted effect of over 45% in size
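Readout: ATPlite luminescence (ATP level). Model: stable PC12, inducible Htt exon1 Q103-GFP. Inducer: tebufenozide, 100 nM final. Compounds: dose series. No G418 in medium.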
Tau fluor cs: counter-screen for tau fibril formation inhibitors; Potency, µM (top dose mostly 57.7 µM), for the others: top-dose activity change, negative = decrease; tau K18 P301L Alexa594 fluorescence, heparin fibrillization; 0.93% of 280,000 active; AID 1463; also: % is scaled to controls: 0 for no effect and ±100 for the full control effect; nearly all actives have a fitted effect of over 55% in size
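Human tau K18 P301L (15 uM unlabeled, 0.24 uM Alexa 594-labeled) in 100 mM sodium acetate pH 7 with 20 uM heparin, 6 hr at 37 C. ThT 30 uM added, 1 hr ambient; Alexa 594 FP and total fluorescence read at 555/632 nm.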
* hit, by the source's call; u = inconclusive; x = no result shown; [ ] = dose if it differs, or a comment. Calls follow the shape of the dose curve; as a rule, active = well fitted curve in the direction sought with a large enough effect; inconclusive = small, poorly fitted or top-dose-only effect, or another doubt; inactive = no such curve, though single readings can be large; an effect the other way counts as inactive or inconclusive. Potency is read from the fitted curve at half-maximal effect.

SMILES | Tau fibril ThT | HttQ103 aggreg | Tau fibril FP | HTT cytoprotect | Tau fluor cs
C[C@@H]1O[C@H]1P(=O)(O)O | x | x | x | -7%[1.9 µM] | x
COC[C@H]1OC(=O)c2coc3c2[C@@]1(C)C1=C(C3=O)[C@@H]2CCC(=O)[C@@]2(C)C[C@H]1OC(C)=O | 14µM* | x | 25µM* | -188% | u
C=CC(C)(C)c1c2c(c(O)c3c(=O)c4ccc(O)c(O)c4oc13)C=CC(C)(C)O2 | u | x | u | -234% | 16µM*[quencher]
C[C@H]1CC[C@@H]2[C@@H](C)C(=O)O[C@H]3O[C@@]4(C)CC[C@@H]1[C@]32OO4 | x | x | x | -15% | x
N#CC(C#N)=Cc1ccc([N+](=O)[O-])c(O)c1 | 25µM* | x | u | -29% | u
NC(N)=NN=C(/C=C/c1ccc([N+](=O)[O-])o1)/C=C/c1ccc([N+](=O)[O-])o1 | x | 10µM* | x | -99% | x
Cc1cc2cc(CNC(=O)Nc3ccc(Cl)c(Cl)c3)ccc2n1C | -10% | -2%[9.22 µM] | -14% | 14%[10 µM] | u
O=[N+]([O-])c1ccc(O)c([N+](=O)[O-])c1 | -11% | x | -3% | -112% | -4%
O=c1c2ccccc2nc(N2CCCC2)n1-c1ccccc1 | -7% | -13% | 3% | -28% | -9%
CN(C)/C=C1/C(=O)NC(=O)N(CCNc2ncc(C(F)(F)F)cc2Cl)C1=O | 16µM* | -3%[9.22 µM] | u | -27% | -9%
CC(=O)N1C[C@@H]2C[C@H](C1)c1cccc(=O)n1C2 | x | x | x | -12% | x
O=C(O)C(Oc1nc(=S)[nH]c(=S)[nH]1)(c1ccc(Cl)cc1)c1ccc(Cl)cc1 | x | x | x | -6%[10 µM] | x
C=C1C(=O)O[C@H]2[C@H]1[C@H](OC(=O)CC(=O)O[C@@H]1C[C@@H](C)[C@@H]3C=CC(=O)[C@@]3(C)[C@H]3OC(=O)C(=C)[C@H]13)C[C@@H](C)[C@H]1C=CC(=O)[C@]12C | 16µM* | 21%[9.22 µM] | 11µM* | 4.5µM* | -8%
C=CCN1CC[C@]23c4c5ccc(O)c4O[C@@H]2/C(=N/NC(=O)c2ccccc2)CC[C@@]3(O)[C@H]1C5 | x | x | x | 6%[1.9 µM] | x
O=C1C(Cl)=C(N2CCCCCC2)C(=O)N1c1ccccc1 | 25µM* | 19% | u | -8% | u
CC(=O)OC1=CC2=CC[C@H]3[C@H]4CCC(=O)[C@@]4(C)CC(=O)[C@]3(S)[C@]2(C)CC1 | x | x | x | 19%[10 µM] | x
COc1ccc(CN2C(=O)NC(=O)/C(=C/c3ccc([N+](=O)[O-])o3)C2=O)cc1 | 8.9µM* | 4% | u | -46% | u
NCCP(=O)(O)O | x | x | x | -2%[10 µM] | x
COc1cc2c(cc1OC)[C@@]13CCN4CC5=CCO[C@H](CC(=O)O)[C@@H]([C@H]1N2)[C@H]5C[C@H]43 | x | x | x | 0%[10 µM] | x
Cc1cccc(-n2c(O)c(/C=N/Nc3nc4c(c(=O)n(C)c(=O)n4C)n3C)c(=O)[nH]c2=S)c1 | 13µM* | -20% | u | 19%[10 µM] | u
c1ccc2cc(C3N4CCCN34)ccc2c1 (stereo unspecified) | -5% | 9% | 4% | 4µM* | -5%
CN(N=O)c1cc(O)ccc1O | 11µM* | x | u | -12%[1.9 µM] | u
COC(=O)[C@]1(C)CC[C@@]2(C)CC[C@@]3(C)C4=CC=C5C(=CC(=O)C(O)=C5C)[C@@]4(C)CC[C@@]3(C)C2C1 (stereo partly specified) | 28µM* | x | u | -342% | u
N=C(N)SCc1ccc(Cl)c2ccccc12 (tested in a mixture with another compound) | x | x | x | 24%[10 µM] | x
O=C1NC(=S)N(c2ccc(F)cc2)C(=O)/C1=C\c1ccoc1 | 18µM* | -7% | u | u | -21%
SMILES | Tau fibril ThT | HttQ103 aggreg | Tau fibril FP | HTT cytoprotect | Tau fluor cs
CC(=O)O/C(=C1/C[C@H]2[C@@H]3CC=C4C[C@@H](OC(C)=O)CC[C@]4(C)[C@@H]3CC[C@]2(C)C1=O)C(F)(F)F | x | x | x | 11%[10 µM] | x
CCNCCC1(CC)C(=O)NC(=O)NC1=O | x | x | x | -14%[10 µM] | x
O=C1C(=O)c2ccccc2-c2ccccc21 | 3.2µM* | u | u | -96% | -22%
CN1/C(=C\C=C\C2=[N+](C)c3ccc4ccccc4c3C2(C)C)C(C)(C)c2ccccc21 | 1.4µM* | 2.8µM* | u | -114% | 0.32µM*[fluorescent]
CCCCCCCCCOc1ccc2[nH]cc(CCN)c2c1 | u | x | u | -14% | 7.9µM*[quencher]
CC1COC2=C1C(=O)C(=O)c1c2ccc2c1CCCC2(C)C (stereo unspecified) | 13µM* | x | u | x | u
Cc1ccc(/C=C2/C(=O)NC(=O)N(Cc3ccc(F)cc3)C2=O)o1 | x | -2%[9.22 µM] | -1% | 11%[10 µM] | -3%
C[n+]1c2cc(N)ccc2cc2ccc(N)cc21 | u | 10µM* | 5% | -76% | u
C/C(=N\NC(=O)c1ccccc1O)c1c(O)n(Cc2ccccc2)c(=O)[nH]c1=O | 14µM* | -16%[9.22 µM] | 13% | 7%[10 µM] | u
Cc1ccc(N2C(=O)/C(=C/c3ccc(CN(CCC#N)S(C)(=O)=O)o3)C(=O)NC2=S)cc1C | 18µM* | 4% | u | -18% | -26%
Cn1c(=O)c2c(nc(N/N=C/c3c(O)n(C4CCCCC4)c(=S)[nH]c3=O)n2C)n(C)c1=O | 16µM* | -19%[9.22 µM] | u | -3%[10 µM] | u
C[C@@]12CC[C@H]3[C@@H](CC=C4C[C@H](OS(=O)(=O)O)CC[C@]43C)[C@H]1CCC2=O | x | x | x | 12%[1.9 µM] | x
C[C@@H]1O[C@@H](O[C@H]2C[C@@H](O)[C@]3(CO)[C@@H]4[C@@H](O)C[C@]5(C)[C@H](C6=CC(=O)OC6)CC[C@@]5(O)[C@H]4CC[C@@]3(O)C2)[C@H](O)[C@H](O)[C@@H]1O | x | x | x | -9%[1.9 µM] | x
N#Cc1c(/N=C/c2c(O)n(Cc3ccco3)c(=O)[nH]c2=O)sc2c1CCCC2 | 20µM* | -5% | u | 16% | -23%
O=C1NC(=O)C2(Cc3ccccc3N3CCCC32)C(=O)N1c1ccccc1 (stereo unspecified) | u | -9% | u | -6%[0.074 µM] | -19%
CCOP(=O)(C1=C(O)C(=O)C(C(C)(C)C)=CC1=O)c1ccccc1 (stereo unspecified) | 22µM* | -17% | u | -36% | -22%
CN1CCc2cc(O)cc3c2C1Cc1ccc(O)c(O)c1-3 (stereo unspecified) | 16µM* | x | 40µM* | -5% | 18µM*[quencher]
Nc1c(C(=O)NCc2ccco2)c2nc3ccccc3nc2n1CCN1CCCCC1 | u | 3.2µM* | -9% | -65% | u
NNc1nncn1N | x | x | x | -1%[10 µM] | x
O=C1NC(=O)N(CCc2ccc(F)cc2)C(=O)/C1=C\C=C\c1ccccc1 | 28µM* | 21% | u | -25% | -19%
Cc1cccc(N2C(=O)NC(=O)/C(=C/c3ccc([N+](=O)[O-])o3)C2=O)c1 | 0% | u | 4% | -1%[10 µM] | 2%
COc1ccc(C=O)cc1OC | x | x | x | -12% | x
C=CCNC(=S)Nc1ccc(OC(=O)Nc2ccc(Cl)c(Cl)c2)cc1 | u | -25%[9.22 µM] | 16µM* | 4%[10 µM] | u
C1C[C@@H]2CN(CCCN3CCOCC3)[C@@H](C1)O2 | x | x | x | 11%[10 µM] | x

Compound activity (PubChem BioAssay)
